We go through 33 sequences from PMC11006913.

Assay [1] deals with HOXA7 (Homo sapiens, UniProt P31268 116-202). Nature of the assay: PBM; 200 nM protein, PBS. Particulars: dsDNA, one strand shown.
Assay [2] concerns the target HOXA7 (Homo sapiens, UniProt P31268 116-202, W177C). The experiment in a line: PBM; 200 nM protein, PBS. Particulars: dsDNA, one strand shown.

Sequence of HOXA7 (Homo sapiens, UniProt P31268 116-202, W177C) (P31268 116-202 W177C): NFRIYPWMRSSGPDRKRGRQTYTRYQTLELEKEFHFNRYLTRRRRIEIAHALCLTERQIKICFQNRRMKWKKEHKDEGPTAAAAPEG
Sequence of HOXA7 (Homo sapiens, UniProt P31268 116-202) (P31268 116-202): as the sequence (P31268 116-202 W177C) above, with C62W counted along it

Regarding CAGCGTGG, the binding signal is 8.45 upbm affinity estimate (log intensity, higher = more binding, comparable within an allelic series) in assay [1] and 8.4 upbm affinity estimate (log intensity, higher = more binding, comparable within an allelic series) in assay [2].

AGCATGCT: the binding signal in assay [1] was 8.54 upbm affinity estimate (log intensity, higher = more binding, comparable within an allelic series); in assay [2], 8.54 upbm affinity estimate (log intensity, higher = more binding, comparable within an allelic series).

As to ATAAGTAT, the binding signal in assay [1] is 9.57 upbm affinity estimate (log intensity, higher = more binding, comparable within an allelic series); in assay [2], 8.76 upbm affinity estimate (log intensity, higher = more binding, comparable within an allelic series).

With CCAGAGGA, the binding signal in assay [1] is 8.4 upbm affinity estimate (log intensity, higher = more binding, comparable within an allelic series); in assay [2], 8.47 upbm affinity estimate (log intensity, higher = more binding, comparable within an allelic series).

Regarding AGGCAAGG, the binding signal in assay [1] was 8.35 upbm affinity estimate (log intensity, higher = more binding, comparable within an allelic series); in assay [2], 8.48 upbm affinity estimate (log intensity, higher = more binding, comparable within an allelic series).

For the sequence AAGACGAG, the binding signal in assay [1] is 8.4 upbm affinity estimate (log intensity, higher = more binding, comparable within an allelic series); in assay [2], 8.43 upbm affinity estimate (log intensity, higher = more binding, comparable within an allelic series).

Take CAATTGCG: the binding signal was 9.48 upbm affinity estimate (log intensity, higher = more binding, comparable within an allelic series) in assay [1] and 8.54 upbm affinity estimate (log intensity, higher = more binding, comparable within an allelic series) in assay [2].

Regarding TACGTTAA, the binding signal in assay [1] was 9.58 upbm affinity estimate (log intensity, higher = more binding, comparable within an allelic series); in assay [2] it was 8.79 upbm affinity estimate (log intensity, higher = more binding, comparable within an allelic series).

Take AAATTACG: the binding signal in assay [1] is 10.3 upbm affinity estimate (log intensity, higher = more binding, comparable within an allelic series); in assay [2] it was 8.82 upbm affinity estimate (log intensity, higher = more binding, comparable within an allelic series).

For the sequence AAGGCTAC, the binding signal in assay [1] was 8.53 upbm affinity estimate (log intensity, higher = more binding, comparable within an allelic series); in assay [2] it was 8.49 upbm affinity estimate (log intensity, higher = more binding, comparable within an allelic series).

For the sequence AAGGACTG, the binding signal in assay [1] was 8.44 upbm affinity estimate (log intensity, higher = more binding, comparable within an allelic series); in assay [2], 8.4 upbm affinity estimate (log intensity, higher = more binding, comparable within an allelic series).

CCTGTGTC: the binding signal in assay [1] was 8.55 upbm affinity estimate (log intensity, higher = more binding, comparable within an allelic series); in assay [2], 8.53 upbm affinity estimate (log intensity, higher = more binding, comparable within an allelic series).

With CCATTACA, the binding signal in assay [1] was 10.6 upbm affinity estimate (log intensity, higher = more binding, comparable within an allelic series); in assay [2] it was 8.97 upbm affinity estimate (log intensity, higher = more binding, comparable within an allelic series).

With ACAGCGAG, the binding signal in assay [1] was 8.39 upbm affinity estimate (log intensity, higher = more binding, comparable within an allelic series); in assay [2], 8.41 upbm affinity estimate (log intensity, higher = more binding, comparable within an allelic series).

AATTGTAA: the binding signal in assay [1] was 9.73 upbm affinity estimate (log intensity, higher = more binding, comparable within an allelic series); in assay [2], 8.68 upbm affinity estimate (log intensity, higher = more binding, comparable within an allelic series).

With AGCGCCGA, the binding signal in assay [1] was 8.38 upbm affinity estimate (log intensity, higher = more binding, comparable within an allelic series); in assay [2], 8.29 upbm affinity estimate (log intensity, higher = more binding, comparable within an allelic series).

On to CATTATGC, for which the binding signal is 10.3 upbm affinity estimate (log intensity, higher = more binding, comparable within an allelic series) in assay [1] and 8.86 upbm affinity estimate (log intensity, higher = more binding, comparable within an allelic series) in assay [2].

In the case of CGTCCACC, the binding signal was 8.57 upbm affinity estimate (log intensity, higher = more binding, comparable within an allelic series) in assay [1] and 8.48 upbm affinity estimate (log intensity, higher = more binding, comparable within an allelic series) in assay [2].

As for CAAAGCGG, the binding signal in assay [1] was 8.47 upbm affinity estimate (log intensity, higher = more binding, comparable within an allelic series); in assay [2], 8.45 upbm affinity estimate (log intensity, higher = more binding, comparable within an allelic series).

Take GAAGGGAC: the binding signal is 8.46 upbm affinity estimate (log intensity, higher = more binding, comparable within an allelic series) in assay [1] and 8.39 upbm affinity estimate (log intensity, higher = more binding, comparable within an allelic series) in assay [2].

For CATTTTAA, the binding signal in assay [1] was 9.97 upbm affinity estimate (log intensity, higher = more binding, comparable within an allelic series); in assay [2], 8.79 upbm affinity estimate (log intensity, higher = more binding, comparable within an allelic series).

As to GGGTACCC, the binding signal in assay [1] is 8.53 upbm affinity estimate (log intensity, higher = more binding, comparable within an allelic series); in assay [2], 8.44 upbm affinity estimate (log intensity, higher = more binding, comparable within an allelic series).

AGACGGGA: the binding signal in assay [1] was 8.62 upbm affinity estimate (log intensity, higher = more binding, comparable within an allelic series); in assay [2], 8.51 upbm affinity estimate (log intensity, higher = more binding, comparable within an allelic series).

Consider CGGAAGGC, for which the binding signal in assay [1] is 8.5 upbm affinity estimate (log intensity, higher = more binding, comparable within an allelic series); in assay [2], 8.35 upbm affinity estimate (log intensity, higher = more binding, comparable within an allelic series).

Regarding CAGTAATC, the binding signal in assay [1] was 9.67 upbm affinity estimate (log intensity, higher = more binding, comparable within an allelic series); in assay [2] it was 8.66 upbm affinity estimate (log intensity, higher = more binding, comparable within an allelic series).

Take CGCTGAAG: the binding signal in assay [1] is 8.52 upbm affinity estimate (log intensity, higher = more binding, comparable within an allelic series); in assay [2] it was 8.44 upbm affinity estimate (log intensity, higher = more binding, comparable within an allelic series).

For AGAGCCTG, the binding signal is 8.58 upbm affinity estimate (log intensity, higher = more binding, comparable within an allelic series) in assay [1] and 8.43 upbm affinity estimate (log intensity, higher = more binding, comparable within an allelic series) in assay [2].

Regarding ACTGAAGG, the binding signal in assay [1] is 8.48 upbm affinity estimate (log intensity, higher = more binding, comparable within an allelic series); in assay [2], 8.52 upbm affinity estimate (log intensity, higher = more binding, comparable within an allelic series).

Regarding AGGCTGGA, the binding signal is 8.5 upbm affinity estimate (log intensity, higher = more binding, comparable within an allelic series) in assay [1] and 8.45 upbm affinity estimate (log intensity, higher = more binding, comparable within an allelic series) in assay [2].

In the case of CGCAGGTC, the binding signal in assay [1] is 8.46 upbm affinity estimate (log intensity, higher = more binding, comparable within an allelic series); in assay [2], 8.44 upbm affinity estimate (log intensity, higher = more binding, comparable within an allelic series).

Consider AGCCGCTG, for which the binding signal in assay [1] is 8.52 upbm affinity estimate (log intensity, higher = more binding, comparable within an allelic series); in assay [2], 8.43 upbm affinity estimate (log intensity, higher = more binding, comparable within an allelic series).

As to GCAAGCTA, the binding signal was 8.39 upbm affinity estimate (log intensity, higher = more binding, comparable within an allelic series) in assay [1] and 8.42 upbm affinity estimate (log intensity, higher = more binding, comparable within an allelic series) in assay [2].

Take CCATTATA: the binding signal was 11.2 upbm affinity estimate (log intensity, higher = more binding, comparable within an allelic series) in assay [1] and 8.97 upbm affinity estimate (log intensity, higher = more binding, comparable within an allelic series) in assay [2].
